# A number with no mark means an inactive call. Activity calls are given as the source filed them. The call rests on the fitted dose curve; in most records, active means well fitted activation curve with a large enough effect; inconclusive means small, poorly fitted or top-dose-only effect; inactive means no such curve, though single readings can be large or run the other way.
# Target: Cytochrome P450 3A4 (Homo sapiens) (UniProt P08684)
# Assay: qHTS Assay for Activators of Cytochrome P450 3A4 (AID 885); further: nearly all actives have a fitted effect of over 65% in size
# Conditions: recombinant CYP3A4, Luciferin-PPXE luminescence, 60 min; series mostly up to 57.1 µM; activity change, positive = activation: at the top concentration
# Description: NIH Molecular Libraries Screening Centers Network [MLSCN]
# NIH Chemical Genomics Center [NCGC]
# The P450 gene superfamily is involved in the metabolism and clearance of xenobiotics. This assay used human CYP3A4 to measure the dealkylation of luciferin-6' phenylpiperazinylyl (Luciferin-PPXE; […]) to luciferin. The luciferin is then measured by luminescence after the addition of a luciferase detection reagent. Luciferin-PPXE concentration in the assay was equal to its KM for CYP3A4. Inhibitors and some substrates limit the production of luciferin, and decrease measured luminescence; activators increase the production of luciferin and luminescence.
# NCGC Assay Protocol Summary:
# Two uL of enzyme and substrate mix (final concentrations: 20nM CYP3A4, 25uM Luciferin-PPXE, 200mM KPO4) were dispensed into a white, solid bottom 1536-well microtiter plate. 23nL of compound was transferred by a pin tool. The plate was incubated at RT for 10 min. Two uL of an NADPH regeneration solution (Promega supplied reagent) was dispensed and the reaction was allowed to continue for 60 min at RT. Then the reaction was stopped by reconstituted luciferin detection buffer. After another 20 min of incubation the plate was read on the ViewLux (Perkin Elmer) at 60 sec exposure and 2x2 binning. This protocol was carried out with Promega-Glo reagents and further information can be found at http://www.promega.com/tbs/tb325/tb325.pdf. Data were normalized to the to AC100 inhibition (57 uM ketoconazole).
# Keywords: P450, CYP2D6, Luciferase, MLSMR, MLSCN, NIH Roadmap, qHTS, NCGC
# Cytochrome P450 3A4 (Homo sapiens), sequence (P08684 whole entry, looked up): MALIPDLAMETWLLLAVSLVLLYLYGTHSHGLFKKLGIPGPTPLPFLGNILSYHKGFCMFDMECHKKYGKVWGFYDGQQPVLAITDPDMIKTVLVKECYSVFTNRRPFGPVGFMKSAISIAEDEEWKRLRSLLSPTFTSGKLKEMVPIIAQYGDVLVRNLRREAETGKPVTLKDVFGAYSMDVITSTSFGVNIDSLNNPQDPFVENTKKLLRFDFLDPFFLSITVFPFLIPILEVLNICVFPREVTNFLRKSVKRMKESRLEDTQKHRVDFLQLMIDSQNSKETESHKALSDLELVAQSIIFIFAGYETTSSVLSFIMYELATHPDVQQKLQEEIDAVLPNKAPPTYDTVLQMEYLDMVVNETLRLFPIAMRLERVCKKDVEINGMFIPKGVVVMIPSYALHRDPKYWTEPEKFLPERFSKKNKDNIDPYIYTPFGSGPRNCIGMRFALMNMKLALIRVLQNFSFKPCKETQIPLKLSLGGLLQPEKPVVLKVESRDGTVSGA
SMILES,"activity change, positive = activation",Potency
CC(C)(C)C(O)(CCc1ccc(Cl)cc1)Cn1cncn1 (stereo not given),-112%,
Cc1ccc2c(c1N)C(=O)c1ccccc1C2=O,-72.7%,
C[C@H](Br)CN(C[C@H](C)Br)c1ccc2c(c1)Cc1ccccc1-2,-34.7% [at 11.4 µM],
COc1ccc2c(c1O)-c1cccc3c1[C@H](C2)N(C)CC3,-40.2%,
COP(=S)(OC)SCn1nnc2ccccc2c1=O,-89.7%,
C=CCN1CC[C@]23c4c5ccc(O)c4O[C@@H]2/C(=N/NC(=O)c2ccccc2)CC[C@@]3(O)[C@H]1C5,-30.2%,
C[Se]C[C@@H](N)C(=O)O,-35.9%,
Clc1ccc(C(Cl)(Cl)Cl)c(Cl)c1,-30.3%,
Cc1cc(-c2ccc(N)c(C)c2)ccc1N,-59%,
Oc1cc(Cl)c(Cl)c(Cl)c1,-49.8%,
Cc1ccc(N=C=O)cc1N=C=O,-67.7%,
Cc1c([C@@H](C)[C@H]2NC[C@H](C)C[C@@H]2O)ccc2c1C[C@@H]1[C@H]2CC=C2C[C@@H](O)CC[C@@]21C,-38% [at 11.4 µM],
Nc1ccc(Cc2ccc(N)c(Cl)c2)cc1Cl,-95.3%,
Nc1ccc(-c2ccc(N)cc2)cc1,-32.4%,
Nc1cc(Cl)cc(C(=O)O)c1Cl,-45.8%,
Nc1ccc(-c2ccc(N)c(Cl)c2)cc1Cl,-102%,
CN(C)c1ncc2nc(-c3ccc(F)cc3)c(=O)n(Cc3cccs3)c2n1,-47.3%,
Oc1ccc(CCNCc2cc3c(cc2Br)OCO3)cc1,-36.4% [at 11.4 µM],
Nc1ccc(S(=O)(=O)c2ccc(NCN3C(=O)NC(=O)C(=O)C3=O)cc2)cc1,-78% [at 11.4 µM],
COc1cc2c(cc1OC)[C@]13CC[N@+]4(C)CC5=CCO[C@H]6CC(=O)N2[C@@H]1[C@@H]6[C@@H]5C[C@]34O,-28.5% [at 11.4 µM],

SMILES,"activity change, positive = activation",Potency
CSC([N-]/N=C/c1cccc(C)n1)=[S]=[Cu].CS[C@H]([S-])[N-]/N=C/c1cccc(C)n1,-73.3% [at 11.4 µM],
CCCCCOC(=O)c1ccccc1C(=O)OCCCCC,-43.2%,
Nc1cc(Cl)cc(Cl)c1,-31.6%,
CCC1=C(C[C@H]2NCCc3cc(OC)c(OC)cc32)C[C@H]2c3ccccc3CCN2C1,-34.9% [at 11.4 µM],
Cc1cc(N=Nc2ccccc2C)ccc1N,-86.5%,
N[C@H](Cc1ccc2oc3cc(=O)c4ccccc4c-3nc2c1)C(=O)O,-32.5% [at 11.4 µM],
C[C@@H]1Cc2cc3c(cc2C(c2ccc(N)cc2)=NN1)OCO3,-88.3%,
O=C(c1ccccc1)[C@H]1[C@H](c2ccccc2[N+](=O)[O-])N1C1CCCCC1 (stereo not given in full),-50.5% [at 11.4 µM],
C[C@H](CC(C#N)(c1ccccc1)c1ccccc1)N1CCCCC1,-53% [at 11.4 µM],
COc1cc(C[C@H](C)N)c(OC)cc1I,,inactive
COc1ccccc1CN1CCCC2(CCN(C(=O)Oc3ccccc3)CC2)C1,-37%,
N#Cc1cccc(NC(=O)N2CCCC3(CCN(C(=O)Oc4ccccc4)CC3)C2)c1,-57.7%,
C=C(Cl)CSC(=S)N(CC)CC,-54.3%,
CCOP(=S)(OCC)Oc1nc(Cl)c(Cl)cc1Cl,-93.2%,
CC(=O)NNc1ccccc1,-37.2%,
C[C@@H](O)CN(CCN(C[C@@H](C)O)C[C@@H](C)O)C[C@@H](C)O.O=[N+]([O-])O.[Cu],-36.8% [at 11.4 µM],
CC(=O)[C@@H]1CC[C@H]2[C@H]3CC[C@H]4C[C@@H](O)CC[C@]4(C)[C@@H]3CC[C@]12C,-33.2%,
CC(C)=C[C@H]1[C@@H](C(=O)OCc2cc3c(cc2Cl)OCO3)C1(C)C,-75% [at 11.4 µM],
COc1ccc2c3c1O[C@@H]1C(=O)CC[C@@]4(O)[C@@H](C2)N(CC2CC2)CC[C@]314,-39.6%,
Oc1ccc(Cl)c(Cl)c1Cl,-31.9%,
